The full data set covers some 7,900 targets. This sample favours those with a hit. About 0.6% of all pairs of compound and target were hits.
Experiments:
Assay in all cases: log2 fold change, soluble protein after heating vs DMSO (PISA); higher = thermal stabilisation; K562 cells, 10 uM, 30 min; active = over 0.2 and 3.5 SD of the protein, either way, in both replicates (recomputed)
bafetinib = compound: Cc1ccc(NC(=O)c2ccc(CN3CC[C@H](N(C)C)C3)c(C(F)(F)F)c2)cc1Nc1nccc(-c2cncnc2)n1 [bafetinib]
In short: (§1)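 K562 cells (2×10^6 cells/mL) were treated with 10 μM compound for 30 min, and aliquots were heated for 3 min over 48°C-58°C. Pooled aliquots were extracted in PBS with 0.5% NP-40 at 4°C, and the supernatant after 21,000xg for 90 min was measured by TMTpro 16plex LC-MS/MS with channel sums equalised. Reported thermal stability, relative to control samples and from duplicates, is a log2 fold change.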

nilotinib = compound: Cc1cn(-c2cc(NC(=O)c3ccc(C)c(Nc4nccc(-c5cccnc5)n4)c3)cc(C(F)(F)F)c2)cn1 [nilotinib]
In short: as §1

[1] = compound: Cc1nc(Nc2n[nH]c3c2CN(C(=O)N[C@H](CN(C)C)c2ccccc2)C3(C)C)c2sccc2n1
In short: as §1

dasatinib = compound: Cc1nc(Nc2ncc(C(=O)Nc3c(C)cccc3Cl)s2)cc(N2CCN(CCO)CC2)n1 [dasatinib]
In short: as §1

[2] = compound: Cc1ncc(-c2ccnc(Nc3ccc(S(C)(=O)=O)cc3)n2)n1C(C)C
In short: as §1

[3] = compound: Cn1cc(-c2ccc3c(c2)CCN3C(=O)Cc2cccc(C(F)(F)F)c2)c2c(N)ncnc21
In short: as §1

[4] = compound: Cn1cc(-c2ccc3nnc(C(F)(F)c4ccc5ncccc5c4)n3n2)cn1
In short: as §1

tipifarnib = compound: Cn1cncc1[C@@](N)(c1ccc(Cl)cc1)c1ccc2c(c1)c(-c1cccc(Cl)c1)cc(=O)n2C [tipifarnib]
In short: as §1

mubritinib = compound: FC(F)(F)c1ccc(/C=C/c2nc(COc3ccc(CCCCn4ccnn4)cc3)co2)cc1 [mubritinib]
In short: as §1

[5] = compound: Cc1cccc(CC(=O)N2CCc3c2ccc(-c2cn(C)c4ncnc(N)c24)c3F)n1
In short: as §1

Measured: log2 fold change

PNPLA4 (UniProt P41247)
Chain of UniProt P41247 (P41247 whole entry, looked up): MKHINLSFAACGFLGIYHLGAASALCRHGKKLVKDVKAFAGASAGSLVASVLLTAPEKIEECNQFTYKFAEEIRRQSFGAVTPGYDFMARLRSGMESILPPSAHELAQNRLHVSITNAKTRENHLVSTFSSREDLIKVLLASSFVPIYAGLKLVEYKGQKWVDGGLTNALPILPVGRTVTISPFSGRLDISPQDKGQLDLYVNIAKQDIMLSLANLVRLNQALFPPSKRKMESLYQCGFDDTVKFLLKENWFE
active: mubritinib 0.826
inactive: bafetinib -0.339 | nilotinib 0.128 | [1] -0.019 | dasatinib -0.165 | [2] -0.001 | [3] 0.156 | [4] 0.078 | tipifarnib -0.039

PUM1 (UniProt Q14671)
inactive: [5] -0.202 | dasatinib -0.207 | [3] 0.229

QRICH1 (UniProt Q2TAL8)
Chain of UniProt Q2TAL8 (Q2TAL8 whole entry, looked up): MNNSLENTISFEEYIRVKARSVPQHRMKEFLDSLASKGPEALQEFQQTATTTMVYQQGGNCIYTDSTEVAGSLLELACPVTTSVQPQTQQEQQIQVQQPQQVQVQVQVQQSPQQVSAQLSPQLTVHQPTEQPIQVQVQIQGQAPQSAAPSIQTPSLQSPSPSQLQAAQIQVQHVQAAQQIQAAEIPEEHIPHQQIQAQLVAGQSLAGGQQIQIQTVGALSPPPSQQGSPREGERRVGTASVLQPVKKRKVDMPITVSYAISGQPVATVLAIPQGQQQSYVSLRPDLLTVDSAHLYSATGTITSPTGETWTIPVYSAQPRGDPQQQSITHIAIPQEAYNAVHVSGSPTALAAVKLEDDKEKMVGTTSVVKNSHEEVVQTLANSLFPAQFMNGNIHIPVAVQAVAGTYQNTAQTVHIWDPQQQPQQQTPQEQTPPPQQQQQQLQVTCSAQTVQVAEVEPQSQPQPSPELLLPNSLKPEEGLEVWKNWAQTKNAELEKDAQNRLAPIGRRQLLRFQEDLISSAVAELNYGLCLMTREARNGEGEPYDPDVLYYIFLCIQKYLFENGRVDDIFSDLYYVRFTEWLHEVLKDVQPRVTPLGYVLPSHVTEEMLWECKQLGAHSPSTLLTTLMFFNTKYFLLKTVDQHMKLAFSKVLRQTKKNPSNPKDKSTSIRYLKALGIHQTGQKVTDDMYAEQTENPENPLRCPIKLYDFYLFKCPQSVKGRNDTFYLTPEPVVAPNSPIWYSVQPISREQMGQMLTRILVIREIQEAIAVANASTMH
inactive: bafetinib 0.042 | nilotinib -0.093 | [1] -0.118 | dasatinib -0.206 | [2] 0.078 | [3] 0.043 | [4] 0.108 | tipifarnib -0.159 | mubritinib -0.01

PTP4A2 (UniProt Q12974)
Chain of UniProt Q12974 (Q12974 whole entry, looked up): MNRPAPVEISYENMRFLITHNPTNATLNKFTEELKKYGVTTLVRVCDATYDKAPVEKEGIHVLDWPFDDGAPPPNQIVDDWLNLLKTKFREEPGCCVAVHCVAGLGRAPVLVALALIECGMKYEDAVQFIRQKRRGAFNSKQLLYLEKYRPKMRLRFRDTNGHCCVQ
inactive: bafetinib -0.045 | nilotinib 0.007 | [1] -0.056 | dasatinib 0.089 | [3] 0.094 | [4] -0.013 | tipifarnib 0.048 | mubritinib 0.047
active: [2] -0.43

PDE4A (UniProt P27815)
Chain of UniProt P27815 (P27815 whole entry, looked up): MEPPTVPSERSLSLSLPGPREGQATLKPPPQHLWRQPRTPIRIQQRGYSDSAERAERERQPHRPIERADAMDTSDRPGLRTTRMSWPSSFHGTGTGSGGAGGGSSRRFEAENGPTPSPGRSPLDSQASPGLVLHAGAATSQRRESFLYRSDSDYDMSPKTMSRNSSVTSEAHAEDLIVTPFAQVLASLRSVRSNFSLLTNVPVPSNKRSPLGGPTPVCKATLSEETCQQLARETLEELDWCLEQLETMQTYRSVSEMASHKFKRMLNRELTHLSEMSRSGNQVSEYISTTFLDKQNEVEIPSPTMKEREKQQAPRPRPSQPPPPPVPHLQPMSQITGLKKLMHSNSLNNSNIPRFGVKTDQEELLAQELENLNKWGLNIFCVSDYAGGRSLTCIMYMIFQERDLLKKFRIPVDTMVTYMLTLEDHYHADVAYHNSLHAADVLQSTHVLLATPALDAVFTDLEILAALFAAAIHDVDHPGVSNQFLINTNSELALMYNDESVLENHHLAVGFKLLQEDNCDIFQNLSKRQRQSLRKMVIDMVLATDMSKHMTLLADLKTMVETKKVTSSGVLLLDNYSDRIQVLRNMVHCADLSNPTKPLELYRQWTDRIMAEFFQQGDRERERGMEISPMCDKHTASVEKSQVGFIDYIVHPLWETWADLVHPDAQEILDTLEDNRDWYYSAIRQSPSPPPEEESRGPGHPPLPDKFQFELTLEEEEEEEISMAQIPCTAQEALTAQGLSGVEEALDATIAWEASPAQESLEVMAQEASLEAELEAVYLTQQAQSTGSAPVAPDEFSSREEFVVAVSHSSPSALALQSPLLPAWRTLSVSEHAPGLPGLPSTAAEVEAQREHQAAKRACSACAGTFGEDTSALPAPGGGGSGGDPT
inactive: bafetinib -0.157 | [3] -0.016 | [4] 0.021 | tipifarnib -0.108

PDE4DIP (UniProt E9PS60)
inactive: [3] -0.007

PSD3 (UniProt Q9NYI0)
inactive: nilotinib -0.117 | [1] 0.029 | [2] 0.014 | [3] -0.002 | [4] 0.071 | tipifarnib -0.062 | mubritinib -0.035

PMS2CL (UniProt Q68D20)
Chain of UniProt Q68D20 (Q68D20 whole entry, looked up): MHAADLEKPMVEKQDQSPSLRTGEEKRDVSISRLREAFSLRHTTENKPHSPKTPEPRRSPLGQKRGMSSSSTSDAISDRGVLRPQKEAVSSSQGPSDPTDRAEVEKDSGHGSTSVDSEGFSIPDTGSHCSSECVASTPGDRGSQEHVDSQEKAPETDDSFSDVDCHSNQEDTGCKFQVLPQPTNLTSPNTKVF
inactive: nilotinib -0.189 | [1] -0.154 | [2] 0.115 | [4] -0.128 | mubritinib -0.054

POLR2M (UniProt Q6EEV4)
Chain of UniProt Q6EEV4 (Q6EEV4 whole entry, looked up): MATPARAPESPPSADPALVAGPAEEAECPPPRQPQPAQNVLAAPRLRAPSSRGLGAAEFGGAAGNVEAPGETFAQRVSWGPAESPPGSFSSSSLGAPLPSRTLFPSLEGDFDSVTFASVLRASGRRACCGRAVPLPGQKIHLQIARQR
inactive: bafetinib -0.215 | nilotinib 0.107 | [1] -0.016 | dasatinib -0.003 | [2] -0.022 | [3] 0.135 | tipifarnib -0.095 | mubritinib 0.035

PSMD8 (UniProt K7EK21)
inactive: [3] -0.216

PSMC3 (UniProt E9PLG2)
inactive: bafetinib 0.147 | dasatinib 0.258 | mubritinib 0.059

PAN2 (UniProt Q504Q3)
Chain of UniProt Q504Q3 (Q504Q3 whole entry, looked up): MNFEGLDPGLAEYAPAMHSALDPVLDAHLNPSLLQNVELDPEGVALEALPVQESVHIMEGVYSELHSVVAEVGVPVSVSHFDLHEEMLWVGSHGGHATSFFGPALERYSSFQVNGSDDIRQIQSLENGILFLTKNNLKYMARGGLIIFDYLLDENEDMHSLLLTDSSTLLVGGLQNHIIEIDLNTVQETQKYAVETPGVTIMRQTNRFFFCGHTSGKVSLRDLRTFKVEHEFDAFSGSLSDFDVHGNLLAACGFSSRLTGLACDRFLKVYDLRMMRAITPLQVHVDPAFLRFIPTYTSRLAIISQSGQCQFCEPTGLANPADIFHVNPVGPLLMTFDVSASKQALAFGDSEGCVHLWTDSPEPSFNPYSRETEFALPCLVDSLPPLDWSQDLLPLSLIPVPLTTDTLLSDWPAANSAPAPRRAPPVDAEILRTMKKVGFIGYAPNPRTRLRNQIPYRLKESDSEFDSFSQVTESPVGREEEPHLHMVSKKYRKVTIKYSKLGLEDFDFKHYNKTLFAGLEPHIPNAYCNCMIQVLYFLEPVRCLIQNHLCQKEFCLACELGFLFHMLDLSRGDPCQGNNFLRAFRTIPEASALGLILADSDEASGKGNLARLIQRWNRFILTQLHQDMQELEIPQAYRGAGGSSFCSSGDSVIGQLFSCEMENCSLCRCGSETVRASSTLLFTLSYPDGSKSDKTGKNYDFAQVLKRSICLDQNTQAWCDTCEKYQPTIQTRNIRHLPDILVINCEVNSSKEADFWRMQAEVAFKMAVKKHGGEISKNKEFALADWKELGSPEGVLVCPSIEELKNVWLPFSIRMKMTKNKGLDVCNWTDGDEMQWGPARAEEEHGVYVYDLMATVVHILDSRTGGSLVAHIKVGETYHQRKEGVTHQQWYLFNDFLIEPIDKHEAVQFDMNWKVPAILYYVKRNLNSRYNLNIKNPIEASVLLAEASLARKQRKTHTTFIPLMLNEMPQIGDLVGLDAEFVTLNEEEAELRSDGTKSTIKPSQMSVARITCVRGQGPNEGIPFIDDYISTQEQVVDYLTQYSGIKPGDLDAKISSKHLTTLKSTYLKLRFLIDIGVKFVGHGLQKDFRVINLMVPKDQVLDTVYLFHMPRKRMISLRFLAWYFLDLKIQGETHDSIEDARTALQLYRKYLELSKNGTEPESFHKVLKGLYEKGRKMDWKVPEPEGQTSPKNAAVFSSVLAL
inactive: bafetinib -0.052 | nilotinib -0.123 | [1] -0.02 | dasatinib 0.013 | [2] -0.09

PIK3CD (UniProt O00329)
inactive: bafetinib 0.033 | [3] -0.228 | [4] 0.074 | tipifarnib 0.031

PPP1R12B isoform 6 (UniProt O60237)
Chain of UniProt O60237 (O60237 whole entry, looked up): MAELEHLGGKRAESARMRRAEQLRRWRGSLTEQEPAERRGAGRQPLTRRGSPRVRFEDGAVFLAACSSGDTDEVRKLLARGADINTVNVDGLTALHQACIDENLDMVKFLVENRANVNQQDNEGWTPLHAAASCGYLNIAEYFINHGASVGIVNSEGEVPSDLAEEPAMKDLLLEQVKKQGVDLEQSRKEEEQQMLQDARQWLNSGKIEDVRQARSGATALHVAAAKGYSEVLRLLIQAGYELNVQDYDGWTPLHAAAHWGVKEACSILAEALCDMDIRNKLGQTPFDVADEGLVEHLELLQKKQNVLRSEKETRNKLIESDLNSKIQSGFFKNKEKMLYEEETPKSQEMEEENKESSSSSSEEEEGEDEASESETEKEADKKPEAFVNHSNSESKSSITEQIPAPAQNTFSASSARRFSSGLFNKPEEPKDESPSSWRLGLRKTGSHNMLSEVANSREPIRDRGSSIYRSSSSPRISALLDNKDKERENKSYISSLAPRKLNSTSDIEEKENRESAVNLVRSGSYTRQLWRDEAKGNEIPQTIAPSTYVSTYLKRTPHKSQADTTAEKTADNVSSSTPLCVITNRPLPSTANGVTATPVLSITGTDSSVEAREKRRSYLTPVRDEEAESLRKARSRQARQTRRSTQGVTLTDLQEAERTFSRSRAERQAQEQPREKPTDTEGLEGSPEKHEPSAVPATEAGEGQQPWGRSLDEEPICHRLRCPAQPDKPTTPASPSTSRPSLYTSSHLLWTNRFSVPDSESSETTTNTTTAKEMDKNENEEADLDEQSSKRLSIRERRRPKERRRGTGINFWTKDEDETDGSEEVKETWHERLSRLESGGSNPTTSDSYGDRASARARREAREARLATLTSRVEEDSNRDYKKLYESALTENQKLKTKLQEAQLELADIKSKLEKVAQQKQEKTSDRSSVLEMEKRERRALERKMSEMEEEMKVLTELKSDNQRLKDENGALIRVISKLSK
inactive: bafetinib -0.024 | nilotinib -0.004 | [1] -0.191 | [2] 0.007

PEX5 isoform 4 (UniProt P50542)
inactive: dasatinib 0.139 | [3] 0.219 | [4] -0.078

PCNX1 (UniProt Q96RV3)
inactive: bafetinib -0.112 | nilotinib 0.007 | [1] 0.009 | [2] 0 | tipifarnib 0.305 | mubritinib -0.019

POGZ (UniProt Q7Z3K3)
inactive: [5] 0.174 | dasatinib -0.318 | [3] 0.072 | [4] 0.061 | tipifarnib -0.124
